Screening data as filed in PubChem BioAssay.
Sampled rows, rich in hits. Any-hit rate of the full collection: about 1.3%.
Pin1 inh: inhibitors of human Pin1; AID 504891; Potency, µM (titrated, usually from 115 µM), actives largely listed as inhibitors; 390,000 compounds, 0.009% hits; Pin1 FP peptide displacement, HiFluor488, 10 min; Q13526; active means well fitted inhibition curve with a large enough effect in the polarisation, with a control signal flat, not every such curve was filed as active; inconclusive means small, poorly fitted or top-dose-only effect, or effect the other way, or a change in a side signal; inactive means no such curve, though single readings can be large or run the other way; the % refers to the polarisation
Target sequence (Q13526 whole entry, looked up): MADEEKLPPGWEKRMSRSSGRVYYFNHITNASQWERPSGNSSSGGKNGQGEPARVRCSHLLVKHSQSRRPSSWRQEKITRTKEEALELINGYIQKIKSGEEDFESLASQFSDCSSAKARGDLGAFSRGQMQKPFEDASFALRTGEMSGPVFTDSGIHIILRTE
rTrxR1 inhibitor: blocks rat thioredoxin reductase 1 | Potency, µM (top dose mostly 114 µM), hits mostly inhibitors | 390,000 compounds, 1% hits | O89049 | recombinant rTrxR1, NADPH fluorescence consumption, selenite substrate; further: nearly all actives have a fitted effect of over 65% in size
Target sequence (O89049 whole entry, looked up): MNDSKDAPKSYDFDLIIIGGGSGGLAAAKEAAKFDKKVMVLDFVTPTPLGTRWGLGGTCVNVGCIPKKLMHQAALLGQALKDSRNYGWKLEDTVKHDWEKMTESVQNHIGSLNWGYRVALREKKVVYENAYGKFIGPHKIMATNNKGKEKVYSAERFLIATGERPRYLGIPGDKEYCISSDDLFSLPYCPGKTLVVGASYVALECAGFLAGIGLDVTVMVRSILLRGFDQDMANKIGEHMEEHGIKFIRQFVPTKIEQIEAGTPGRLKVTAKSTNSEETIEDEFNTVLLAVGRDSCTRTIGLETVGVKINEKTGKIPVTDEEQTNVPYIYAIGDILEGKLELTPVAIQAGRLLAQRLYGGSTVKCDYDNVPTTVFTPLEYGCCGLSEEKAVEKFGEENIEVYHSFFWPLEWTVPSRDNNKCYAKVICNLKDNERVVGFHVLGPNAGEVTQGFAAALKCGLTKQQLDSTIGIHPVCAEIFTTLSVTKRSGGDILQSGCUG
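Rat TrxR1 (90 nM in the dispensed reagent) was pre-reduced with 400 uM NADPH for 5 min at room temperature, then incubated with compound for 15 min. After 400 uM selenite was added, NADPH fluorescence (Ex 340/Em 450 nm) was followed for 8 min.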
KAT2A inh: blocks human GCN5L2 histone acetyltransferase; GCN5L2 HAT assay, ThioGlo1 CoA-SH fluorescence; 390,000 compounds, 0.21% hits; Q92830; Potency, µM (series often up to 58.9 µM), most hits filed as inhibitors
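Enzyme at 20nM final was mixed with library compounds for 15 min at room temperature. Peptide H3(1-25) at 75uM, acetyl-CoA at 70uM and ThioGlo1 at 50uM were then added. Plates were read immediately and after 20 min (Ex340nm/Em540nm).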
Giardia killer: kills Giardia lamblia | Giardia lamblia trophozoite viability | activity change, % at 7.66 µM, hits read low | 340,000 compounds, 0.15% hits | AID 540267; in the data active means activity change below about -80%; inconclusive means between about -30% and that limit;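 further: parasites exposed to compound for two days anaerobically before the ATP read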
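Luminescent ATP signal served as the viability read-out, measured 15-30 min after adding ATP detection reagent to trophozoites that had been incubated with compounds for 48 hrs at 37 deg C anaerobically at 100 cells/well.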
TrxR1 substrate: rat thioredoxin reductase 1 substrate activity | O89049 | purified TrxR1 substrate turnover, NADPH consumption readout | Potency, µM (titrated, usually from 114 µM) | 390,000 compounds, 0.01% hits; further: nearly all actives have a fitted effect of over 50% in size
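Rat TrxR1, dispensed at 90 nM, was prereduced with 400 uM NADPH (final) for 5 min at ~22 deg C, then incubated with compound 15 min before 400 uM selenite. A first-read NADPH fluorescence drop versus no-compound background flagged substrates.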
GALK inh: blocks human galactokinase activity; P51570; Purified GALK, Kinase-Glo residual ATP luminescence; Potency, µM (titrated, usually from 57.5 µM), most hits filed as inhibitors; 270,000 compounds, 0.007% hits; AID 1868
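Compounds were pin-transferred into ATP buffer (35 uM final), then GALK plus galactose (5 nM, 100 uM final) was added. After 1 h at room temperature, Kinase-Glo Plus was added and luminescence read after 10 min.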
Hits are given with their value; – = inactive; ? = inconclusive; · = not tested or not shown; ! = not active in a repeat; [ ] = remark or other dose. Unless noted, the call rests on the fitted dose curve; in most records, active means well fitted curve in the direction sought with a large enough effect; inconclusive means small, poorly fitted or top-dose-only effect, or another doubt; inactive means no such curve, though single readings can be large; an effect the other way counts as inactive or inconclusive.

SMILES | Pin1 inh | rTrxR1 inhibitor | KAT2A inh | Giardia killer | TrxR1 substrate | GALK inh
Cc1cccc(Oc2nc3c(C)cccn3c(=O)c2/C=C(\C#N)c2nc3ccccc3s2)c1 | ? | – | – | · | – | ·
CSc1ncc(/C=C2/C(=O)NC(=O)N(c3ccc(C)cc3)C2=O)cn1 | – | 7.94µM | – | – | – | –
CCCCC/C=C\C/C=C\C/C=C\C/C=C\CCCC(=O)N[C@H](C)CO | · | · | – | · | · | ·
N[C@@H](Cn1ccc(=O)c(O)c1)C(=O)O | · | – | – | · | – | ·
O=C(CCN1CCN(c2ccccc2)CC1)c1ccc(Br)cc1 | – | 3.98µM | – | – | – | –
CN(C)C(=S)SSC(=S)N(C)C | – | – | 14.1µM | -85.4 | – | –
Cc1cc(C=C2C(=O)N(C)C(=S)N(C)C2=O)c(C)n1-c1cccnc1 | – | 20µM | – | – | – | –
Cc1cc(/C=C2\C(=O)NC(=O)N(c3ccc(Cl)cc3)C2=O)c(C)n1C | ? | ? | – | – | – | –
O=C(C1CCCN(S(=O)(=O)c2cccc3nsnc23)C1)N1CCN(c2cccc(Cl)c2)CC1 (centres undefined) | ? | – | – | · | – | ·
CN(C)[C@@H]1C(=O)C(C(N)=O)=C(O)[C@@]2(O)C(=O)C3=C(O)c4c(O)cccc4[C@@](C)(O)C3[C@H](O)C12 (some centres undefined) | ? | 31.6µM! | – | – | – | ·
CCCCCCCCCCCCCCOS(=O)(=O)O | · | · | 8.91µM | · | · | ·
CCCOc1ccc2[nH]cc(C3=CCNCC3)c2n1 | · | · | – | · | · | ·
CSc1ncc(/C=C2/C(=O)NC(=O)N(c3ccc(Cl)cc3)C2=O)cn1 | – | 6.31µM | – | – | – | –
C[N+](C)(C)CCCl | · | · | – | · | · | ·
N=C1/C(=C\c2ccc(OC(=O)c3ccccc3Cl)cc2)C(=O)N=C2SC(N3CCOCC3)=NN12 | ? | – | ? | – | – | –
COc1ccc(C[C@H]2NC[C@H](O)[C@H]2OC(C)=O)cc1 | – | 39.8µM | – | ? | – | ·
CCOc1ccc(N2C(=O)NC(=O)/C(=C/c3cnc(SC)nc3)C2=O)cc1 | – | 3.98µM | – | – | – | –
O=C(CSc1ccc(-c2ccco2)nn1)Nc1ccccc1 | – | 20µM | – | – | – | –
CNCCc1c[nH]c2ccccc12 | – | 56.2µM | – | – | – | –
CN(C)c1ccc(CN2CCc3nc(N4CCN(c5ccccn5)CC4)ncc3C2)cc1 | ? | – | – | · | – | ·
O=[N+]([O-])c1oc2ccc3ccccc3c2c1CCO | – | –[11.4 µM] | · | -94.8 | – | ·
CCCCn1c(NS(=O)(=O)c2ccccc2)c(C(=O)OCC)c2nc3ccccc3nc21 | ? | ? | 25.1µM | – | – | –
O=[N+]([O-])c1ccc(-c2[se]c3ccccc3c2I)cc1 | · | · | 25.1µM | · | · | ·
O=C(O)Cn1cc(/C=C2\C(=O)NC(=O)N(Cc3ccco3)C2=O)c2ccccc21 | – | 31.6µM | – | – | – | –
CCC1CN2CCC1CC2C(O)c1ccnc2ccc(OC)cc12 (centres undefined) | · | · | – | · | · | ·
SMILES | Pin1 inh | rTrxR1 inhibitor | KAT2A inh | Giardia killer | TrxR1 substrate | GALK inh
Cc1ccc(C[N+](C)(C)C)o1 | · | · | 14.1µM! | · | · | ·
COP(=O)(OC)c1nc(-c2cccc3ccccc23)oc1NCCc1ccccc1 | ? | – | – | – | – | –
CCc1nnc(NC(=O)CSc2ccc(-c3ccco3)nn2)s1 | – | – | ? | – | – | –
c1ccc(N2CCN(c3ccccc3)CC2)cc1 | · | – | · | · | – | ·
CN(CC(=O)O)C(=O)[C@H](Cc1ccccc1)NC(=O)[C@@H](CCCN=C(N)N)NC(=O)[C@@H](N)Cc1ccc(O)cc1 | · | · | – | · | · | ·
CCOC(=O)N1C(C)CN(/[N+]([O-])=N/Oc2ccc([N+](=O)[O-])cc2[N+](=O)[O-])CC1C (centres undefined) | – | 25.1µM | · | ? | – | ·
COc1ccc(-c2cc(=Nc3cccc(C(=O)O)c3)c3cc(C)ccc3o2)cc1 | – | – | – | – | – | –
CC1=NN(c2ccccc2)C(=O)/C1=C/c1c(O)[nH]c(=S)[nH]c1=O | – | 17.8µM | – | – | ? | –
NCC[C@H](NC(=O)[C@@H](N)CCCN=C(N)N[N+](=O)[O-])C(N)=O | · | · | – | · | · | ·
CCN1C(=O)NC(=O)/C(=C\c2cn(CC(=O)O)c3ccccc23)C1=O | · | · | – | · | · | –
Cc1ccc(N2C(=O)NC(=O)/C(=C/c3ccoc3)C2=O)cc1 | ? | – | – | – | – | ·
Cc1c(F)c(F)c(COC(=O)C2C(/C=C(\Cl)C(F)(F)F)C2(C)C)c(F)c1F (centres undefined) | · | · | – | · | · | ·
O=[N+]([O-])c1ccc(C(c2ccc([N+](=O)[O-])cc2)c2ccc([N+](=O)[O-])cc2)cc1 | ? | – | · | – | –[2.29 µM] | ·
C[C@H](N)C(=O)N[C@@H](C)C(=O)N[C@@H](Cc1ccccc1)C(=O)CCl | · | · | – | · | · | ·
CCN(CC)c1ccc(/C=C2\C(=O)NC(=O)N(Cc3ccco3)C2=O)cc1 | ? | 28.2µM | – | – | – | –
CCCCC/C=C\C/C=C\C/C=C\C/C=C\CCCC(=O)NC1CC1 | · | · | – | · | · | ·
COc1ccc(C[C@@H]2NC[C@H](O)[C@@H]2OC(C)=O)cc1 | · | · | – | · | · | ·
COP(=O)(OC)c1nc(-c2cccc3ccccc23)oc1N1CCOCC1 | – | ? | 28.2µM | – | – | –
Cc1ccc(N2C(=O)NC(=O)/C(=C\c3cnc(-c4ccccc4)nc3)C2=O)cc1 | ? | 3.55µM | – | – | – | –
CCN(CC)c1ccc(/C=C2/C(=O)NC(=O)N(CC3CCCO3)C2=O)cc1 (centres undefined) | ? | ? | – | – | – | –
CCCN(CCC)[C@@H]1CCc2c(OC)cccc2[C@@H]1C | · | · | – | · | · | ·
CC(=O)c1cccc(NC(=O)c2noc3c2CSc2ccccc2-3)c1 | – | ? | – | · | – | ·
Cc1ccc(N2C(=O)NC(=O)/C(=C/c3cnn(-c4ccc(C)cc4)c3)C2=O)cc1 | – | ? | – | – | – | –
[O]=[Sb]([OH])([OH])[c]1ccccc1 | · | 6.31µM | · | – | – | ·
CN(C)[C@H]1C(=O)C(C(N)=O)=C(O)[C@]2(O)C(=O)C3=C(O)c4c(O)cccc4[C@@](C)(O)[C@H]3C[C@@H]12 | · | · | – | · | · | ·
SMILES | Pin1 inh | rTrxR1 inhibitor | KAT2A inh | Giardia killer | TrxR1 substrate | GALK inh
COc1cc2c(cc1OC)-c1c(OC)c(OC)c(OC)c3ccnc(c13)C2=O | – | – | – | -82.9 | – | ·
CCN1C(=O)C(=Cc2ccc(C)s2)C(=O)N(CC)C1=S | ? | 14.1µM | – | – | – | ·
O=[N+]([O-])c1cccc2c([As](=O)(O)O)cccc12 | – | ? | – | -93.6 | – | –
COc1cccc(NC(=O)C2CCN(S(=O)(=O)c3cc(-c4noc(C)n4)ccc3C)CC2)c1 | ? | – | – | · | – | ·
O=[N+]([O-])c1ccc([As](=O)(O)O)cc1 | · | · | – | · | · | ·
COc1ccc(-c2cc(=NCCCCCC(=O)O)c3cc(C)ccc3o2)cc1 | – | 15.8µM! | ? | – | – | –
COC(=O)C1=C(C(=O)OC)C2OC1c1cc3ccccc3cc12 | – | 2.51µM | · | – | – | ·
